Assay outcomes from PubChem.
An excerpt weighted towards active compounds, which were near 2.2% of everything screened.
Ba/F3 V617F tox = lowers viability of Ba/F3 cells expressing EpoR and JAK2V617F; AID 1446; inhibition, % at 5.6 µM; 220,000 tested, 1.1% active; ATP luminescence;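 active means inhibition above the campaign mean plus 3 SD over all tested compounds, cut at about 24% in these data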;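 further: cytokine-independent growth of Ba/F3 cells driven by EpoR plus mutant JAK2; 0% = DMSO-treated cells and 100% = JAK inhibitor I control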
IEC-6 tox = counter-screen for KLF5 inhibitors: cytotoxicity in IEC-6 cells; inhibition, % at 5 µM; IEC-6 cytotoxicity, luminescence viability; 290,000 tested, 0.78% active; AID 1825;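 further: 0% = plate median of test compound wells and 100% = cytotoxic reference compound wells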
aSyn UTR inh = 5' untranslated region of α-synuclein, MLPCN primary screen; alpha-synuclein 5'UTR reporter, inhibitor activity; inhibition, % (tested at 7.5 µM); 300,000 tested, 0.82% active; in the data active means inhibition above about 60%; inconclusive means no clear call, values can overlap the other calls;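 further: H4 neuroglioblastoma cells stably carrying SNCA 5'UTR luciferase fusion; 0% = DMSO wells and 100% = positive control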
KLF5 inhibitor = inhibitors of KLF5 expression | DLD-1 KLF5 promoter-luciferase reporter, luminescence | inhibition, % at 5 µM | 290,000 tested, 0.23% active | AID 1700;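 active means inhibition above a per-plate limit of that plate's mean compound inhibition plus 3 SD, cut at about 60% in these data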;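 further: 0% = DMSO wells and 100% = LY294002 at 200 µM; higher means less KLF5 promoter-driven luciferase light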
APP transl inh = APP translation inhibition; SH-SY5Y APP 5'UTR-luciferase reporter, luminescence; inhibition, % at 2 µM; 190,000 tested, 0.82% active; AID 1285;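 active means inhibition above a set limit, derived from the sample mean plus 3 SD, cut at about 45% in these data; inconclusive means one replicate passes the limit while the other fails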
BaF3 parental = parental Ba/F3 viability inhibition as JAK2V617F counter-screen | 220,000 tested, 1.1% active | inhibition, % at 5.6 µM | CellTiter-Glo ATP luminescence;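 active means inhibition above a per-campaign cutoff, the mean inhibition of all tested compounds plus 3 SD, cut at about 27% in these data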;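 further: 0% = DMSO wells and 100% = JAK Inhibitor I control wells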
IEC-6 tox confirm = confirmation of cytotoxic compounds in rat IEC-6 intestinal epithelial cells | inhibition, % at 5 µM | 1,900 tested, 63% active | shares compounds with IEC-6 tox | IEC-6 rat intestinal epithelial viability, luminescence | AID 1907;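 further: 0% = vehicle and 100% = reference cytotoxic drug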
* hit, by the source's call. Unless noted, no stated cut-off is given here; in the data, active means inhibition above about 22%; inactive means the rest.

O=C(Nc1nc(-c2ccccn2)cs1)c1ccco1 was read as Ba/F3 V617F tox 0.9, IEC-6 tox 26.5*, aSyn UTR inh 42.2, KLF5 inhibitor -31.4, APP transl inh 31.7, BaF3 parental 9.4 and IEC-6 tox confirm 28.2*.
For COc1ccc(C(C)(C)NC(=O)C2CCC(=O)N(C3CC3)C2)cc1OC (stereo not given) the results were IEC-6 tox 9.1, aSyn UTR inh 13.2 and KLF5 inhibitor -14.2.
O=C(NNc1ccccc1)C(=O)NNS(=O)(=O)c1ccc(CCCl)cc1 was read as Ba/F3 V617F tox -0.7, IEC-6 tox 43.9*, aSyn UTR inh 7.5, KLF5 inhibitor 22.8, BaF3 parental 0.6 and IEC-6 tox confirm 10.6.
For COC(=O)c1cc(C(=O)N2CCN(c3cccc(C)c3C)CC2)cc([N+](=O)[O-])c1 the results were Ba/F3 V617F tox 49.4*, IEC-6 tox 37.4*, aSyn UTR inh 78.0*, KLF5 inhibitor 47.4, APP transl inh 76.6*, BaF3 parental 68.5* and IEC-6 tox confirm 32.8*.
For Cc1ccc[n+](CC(=O)c2ccc(Br)cc2)c1 the results were IEC-6 tox 0.3, aSyn UTR inh -1.4 and KLF5 inhibitor -25.8.
For O=C(Nc1ccc(N2CCCC2)cc1)c1cc(Cl)ccc1Cl the results were IEC-6 tox 56.5*, aSyn UTR inh -241.2, KLF5 inhibitor -28.3 and IEC-6 tox confirm 27.1*.
For O=C1NC(c2ccc(Br)cc2)Nc2ccccc21 (stereo not given) the results were IEC-6 tox 32.6*, aSyn UTR inh -37.8, KLF5 inhibitor 4.8 and IEC-6 tox confirm 32.6*.
For O=C(c1c[nH]c2ccccc12)C(Cl)c1ccccc1 (stereo not given) the results were IEC-6 tox 32.9*, aSyn UTR inh -10.5, KLF5 inhibitor 18.0 and IEC-6 tox confirm 12.7.
`Cn1nc(-c2ccc(N3CCOCC3)c(NS(=O)(=O)c3ccc(Cl)cc3)c2)c2ccccc2c1=O` gave Ba/F3 V617F tox -0.6, IEC-6 tox 2.1, KLF5 inhibitor -1.9, APP transl inh -12.4 and BaF3 parental 1.1.
O=C(COC(=O)CN1C(=O)C2CCCCC2C1=O)NC1CCS(=O)(=O)C1 (stereo not given) was read as Ba/F3 V617F tox -0.7, IEC-6 tox -1.1, aSyn UTR inh 14.9, KLF5 inhibitor -8.9, APP transl inh 7.6 and BaF3 parental 2.0.
COc1ccc(-n2cc(-c3ccccc3)c3c(N4CC(C)OC(C)C4)ncnc32)cc1 (stereo not given) was read as Ba/F3 V617F tox 1.6, IEC-6 tox -8.5, aSyn UTR inh 12.1, KLF5 inhibitor -13.5, APP transl inh -12.3 and BaF3 parental 3.1.
Screening Cn1ccnc1CN1CCCCC1C(=O)Nc1ccc(Oc2cccnc2)cc1 (stereo not given) returned IEC-6 tox 27.1*, aSyn UTR inh -76.9, KLF5 inhibitor 14.5 and IEC-6 tox confirm 2.8.
Screening CC(=O)Nc1cc(C)nn1-c1nc(C)cc(C)n1 returned Ba/F3 V617F tox -5.3, IEC-6 tox 6.6, aSyn UTR inh 5.6, KLF5 inhibitor -5.7, APP transl inh 18.9 and BaF3 parental -3.4.
Screening Cc1oc2c(c1C(=O)NCc1cccnc1)C(=O)c1ccccc1C2=O returned Ba/F3 V617F tox 93.9*, IEC-6 tox 101.5*, aSyn UTR inh 106.6*, KLF5 inhibitor -16.7, APP transl inh 95.2*, BaF3 parental 101.4* and IEC-6 tox confirm 104.5*.
Screening CC(C)CCN(C(=O)C1=COCCO1)c1c(N)n(Cc2ccccc2)c(=O)[nH]c1=O returned aSyn UTR inh 2.0.
Cc1ccc2nc(N/C(=N/S(=O)(=O)c3ccc(F)cc3F)c3ccccc3)sc2c1 was read as Ba/F3 V617F tox 1.9, IEC-6 tox 22.5*, aSyn UTR inh -107.9, KLF5 inhibitor -58.2, APP transl inh -66.2, BaF3 parental 6.6 and IEC-6 tox confirm 6.2.
Screening Cc1ccc2nc(NNC(=O)c3ccc4c(c3)OCCO4)sc2c1 returned Ba/F3 V617F tox 1.0, IEC-6 tox 8.7, aSyn UTR inh -30.3, KLF5 inhibitor -11.6, APP transl inh -19.9 and BaF3 parental 4.5.
`COC(=O)C(NC(=O)c1ccco1)(Nc1cc(C)ccn1)C(F)(F)F` (stereo not given) gave Ba/F3 V617F tox 5.6, IEC-6 tox 52.0*, aSyn UTR inh -4.9, KLF5 inhibitor -14.2, APP transl inh -1.7, BaF3 parental 7.1 and IEC-6 tox confirm 7.7.
Cc1ccc(-c2nnn(CC(=O)NC3CC4CCC3C4)n2)cc1 (stereo not given) was read as Ba/F3 V617F tox -0.9, IEC-6 tox -1.9, aSyn UTR inh 2.7, KLF5 inhibitor -5.7, APP transl inh -3.1 and BaF3 parental -1.8.
Screening NNC(=O)c1nc[nH]c1C(=O)Nc1ccccc1[N+](=O)[O-] returned Ba/F3 V617F tox -1.9, IEC-6 tox 4.6, aSyn UTR inh 2.1, KLF5 inhibitor -18.7, APP transl inh 3.5 and BaF3 parental -0.7.
Screening Cc1cccc(NC(=O)c2nc[nH]c2C(=O)NCC(=O)OC(C)(C)C)c1 returned aSyn UTR inh 10.7.
